Results on 39 compounds are retold here after PubChem BioAssay (NCI).

Compounds without any hit were thinned out: in the full panel of roughly 83,000, 20% have a hit.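 Growth was measured after 48 h exposure to one concentration of compound in 96-well plates. Values under 10 count as active.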 Active and inactive are the calls of the source.

The test system of the first assay is RXF 393 renal. Put plainly: NCI-60 one-dose screen, 48 h (100 = growth as untreated, 0 = no growth, -100 = all killed). Conditions: 10 µM unless noted.
On to `COc1ccc(Nc2ncccc2C(=O)NCc2cn(Cc3cccc(Oc4ccccc4)c3)nn2)cc1`, for which the growth was 46% (inactive).

With `c1ccc(-c2nnc(-c3ccccn3)s2)nc1`, the growth is 109% (inactive).

As for `C=C1CCC2C(C)(CO)C(O)CCC2(C)C1CC(NCc1ccccc1)C1=CCOC1=O` (centres undefined), the growth was 103% (inactive).

For `CCCCCCCCCCCC(=O)NCCC[N+](C)(C)CC(=O)[O-]`, the growth is 77.2% (inactive).

Take `CC(C)CSc1nc(NN)c(C#N)c(-c2ccc(F)cc2)n1`: the growth was 79.3% (inactive).

With `O=c1[nH]c(-c2ccccc2)nc(CN2CCCCC2)c1O`, the growth was 120% (inactive).

Regarding `Cc1ccc(S(=O)(=O)Nc2c(Br)cc(Br)cc2C(N)=O)cc1`, the growth is 93.1% (inactive).

Consider `Nc1nc(-c2ccccc2)c(CCCOc2ccc(NC(=O)CBr)cc2)c(=O)[nH]1`, for which the growth is 106% (inactive).

In the case of `Nc1cccc(-c2nc3sccn3c2-c2ccnc(NCCNS(=O)(=O)c3ccc(C(F)(F)F)cc3)n2)c1`, the growth is 48.7% (inactive).

For `Cc1ccc(-c2nc(C#N)c(S(=O)(=O)n3nc(-c4ccccc4)cc3N)o2)cc1`, the growth is 85% (inactive).

The subject of a further assay is SF-268 CNS. The description is as above. The settings on record: 10 µM unless noted.
In the case of `C/C=C(\C)C(C(=O)NC1CCCCC1)N(C(=O)C1CCc2cc(F)ccc2O1)c1ccc(Cl)cc1` (centres undefined), the growth was 97.2% (inactive).

For the compound `N=C(N)c1ccc(-c2cc(Cl)cc(Cl)c2)cn1`, the growth is 84.9% (inactive).

With `COc1ccc(-c2cc(-c3ccccc3)nc(SCCCC(=O)NO)n2)cc1OC`, the growth was -19.2% (active).

As to `CCC(C)/C(=C\C#N)NCCCN/C(=C/C#N)C(C)CC` (centres undefined), the growth was 113% (inactive).

With `CC1=C(C#N)C(=O)NC(C)C1` (centres undefined), the growth was 104% (inactive).

Take `COc1cccc(/C=C2\Oc3cc(OCCCN4CCCC4)ccc3C2=O)c1OC`: the growth was 91.9% (inactive).

As for `COc1cc(C2C3=C(COC3=O)Nc3cc4c(cc32)CCC4)cc2c1OCO2` (centres undefined), the growth is 27.9% (inactive).

Regarding `CCN(CC)c1ccc(/C=C2\Oc3ccc(O)c(I)c3C2=O)cc1`, the growth was 71.4% (inactive).

As for `C=C(C)[C@@H]1CC[C@]2(C(=O)O)CC[C@]3(C)[C@H](CC[C@@H]4[C@@]5(C)C[C@@H](CC#Cc6ccc(C(F)(F)F)cc6)[C@H](O)C(C)(C)[C@@H]5CC[C@]43C)[C@@H]12`, the growth was 12.6% (inactive).

Turning to `COc1ccc2c(c1)[nH]c(=O)c1c3cccc(F)c3cn21`, the growth was 18% (inactive).

For `CCOC(=O)C1=C(C)NC(C)=C(C(=O)OCC)C1(C)C`, the growth is 110% (inactive).

With `COc1cccc(/C=C/C(=O)Nc2cc(OC)c3c(c2)OCO3)c1`, the growth is 98.2% (inactive).

Consider `COc1cccc(-c2nc3sccn3c2-c2ccnc(NCCCNS(=O)(=O)c3ccc(F)cc3)c2)c1`, for which the growth was 41.2% (inactive).

For the compound `COc1ccc(S(=O)(=O)Nc2cc(/C=C\c3cc(OC)c(OC)c(OC)c3)cc(OC)c2OC)cc1`, the growth was 14% (inactive).

Turning to `Cc1ccc(C(=O)NCCCNc2nccc(-n3ccc4cccnc43)n2)cc1`, the growth is 94.7% (inactive).

As for `N/C(=N\C(N)=N\c1nc2ccccc2s1)c1ccncc1`, the growth is 7.14% (active).

`COC(=O)c1nc(-c2ccccc2)oc1S(=O)(=O)N1CCN(c2cccc(Cl)c2)CC1`: the growth is 80.7% (inactive).

On to `CCCCCCCCC(C)OC(=O)c1nn(C(C)=O)c2ccccc12` (centres undefined), for which the growth is 102% (inactive).

On to `Cc1ccc(N2CCN(C(C)C(N)=O)CC2)cc1` (centres undefined), for which the growth was 100% (inactive).

As for `COc1ccc(S(=O)(=O)NCCCNc2nccc(-c3c(-c4cccc([N+](=O)[O-])c4)nc4sccn34)n2)cc1`, the growth was 49% (inactive).

As for `COc1ccc(-n2c(=S)sc3c(Cl)nc(C)nc32)c(OC)c1`, the growth was 4.67% (active).

`N[C@@H]1CCN(C(=O)c2cc3cc(Cl)c(F)c(F)c3[nH]2)C1`: the growth is 79.8% (inactive).

On to `C=C[C@@H]1C[C@@H]2Cc3cc(F)ccc3N1O2`, for which the growth was 106% (inactive).

In the case of `CCCCN(CCCC)C(=O)CC`, the growth was 105% (inactive).

As for `CC12CCC3C4(C)COC(c5ccco5)OC4CCC3(C)C1CC(C1=CCOC1=O)O2` (centres undefined), the growth was 98.5% (inactive).

For `CCCCN(CCCC)C(=N)c1ccnc2ccccc12`, the growth was 103% (inactive).

For the compound `C=C1C(=O)O[C@H]2[C@H]1CC/C(Cn1cc(CNC(=O)c3cc4ccccc4[nH]3)nn1)=C\CC[C@@]1(C)O[C@@H]21`, the growth is 68.5% (inactive).

Turning to `NC(=O)CCCN1C/C(=C\c2ccccc2)C(=O)c2ccccc21`, the growth is 90.2% (inactive).

For the compound `COc1cc(/C=C/C(=O)N2CCN(C(=O)/C=C/c3cc(OC)c(OC)c(OC)c3)CC2)cc(OC)c1OC`, the growth was 118% (inactive).

With `COc1ccc(Nc2ncccc2C(=O)NCc2cn(Cc3cccc(Oc4ccccc4)c3)nn2)cc1`, the growth is 50% (inactive).

Take `c1ccc(-c2nnc(-c3ccccn3)s2)nc1`: the growth is 95.4% (inactive).

Regarding `C=C1CCC2C(C)(CO)C(O)CCC2(C)C1CC(NCc1ccccc1)C1=CCOC1=O` (centres undefined), the growth was 86.5% (inactive).

Take `CCCCCCCCCCCC(=O)NCCC[N+](C)(C)CC(=O)[O-]`: the growth was 85.5% (inactive).

Regarding `CC(C)CSc1nc(NN)c(C#N)c(-c2ccc(F)cc2)n1`, the growth is 62.6% (inactive).

With `O=c1[nH]c(-c2ccccc2)nc(CN2CCCCC2)c1O`, the growth was 105% (inactive).

Regarding `Cc1ccc(S(=O)(=O)Nc2c(Br)cc(Br)cc2C(N)=O)cc1`, the growth is 109% (inactive).

Take `Nc1nc(-c2ccccc2)c(CCCOc2ccc(NC(=O)CBr)cc2)c(=O)[nH]1`: the growth was 91.8% (inactive).

As for `Nc1cccc(-c2nc3sccn3c2-c2ccnc(NCCNS(=O)(=O)c3ccc(C(F)(F)F)cc3)n2)c1`, the growth is 35.5% (inactive).

Turning to `Cc1ccc(-c2nc(C#N)c(S(=O)(=O)n3nc(-c4ccccc4)cc3N)o2)cc1`, the growth was 101% (inactive).
